Some compounds were tested as several samples or in several runs, with calls that do not always agree. Activity calls are given as the source filed them. How the source made its calls: active means hit-call score of the fitted dose curve at least 0.9, where 1 is the maximum; inactive means score below 0.9.
Assay: ATG_NRF2_ARE_CIS: Attagene CIS-FACTORIAL HepG2 Assay for human Nuclear Factor Erythroid 2 Related Factor 2 (NFR2) response to Antioxidant Response Elements (ARE) (AID 2282992)
Details: HepG2 Attagene ARE/NRF2 reporter, transcription factor activity; actives raise or lower the signal
Protocol: ATG_CIS is a cell-based, multiplexed-readout assay that uses HepG2, a human liver cell line, with measurements taken at 24 hours after chemical dosing in a 24-well plate.ATG_NRF2_ARE_CIS is one of 52 assay component(s) measured or calculated from the ATG_CIS assay. It is designed to make measurements of mRNA induction, a form of inducible reporter, as detected with fluorescence intensity signals by Reverse transcription polymerase chain reaction (RT-PCR) and Capillary electrophoresis technology.Data from the assay component ATG_NRF2_ARE_CIS was analyzed into 1 assay endpoint. This assay endpoint, ATG_NRF2_ARE_CIS, was analyzed with bidirectional fitting relative to DMSO as the negative control and baseline of activity. Using a type of inducible reporter, measures of mRNA for gain or loss-of-signal activity can be used to understand the reporter gene at the transcription factor-level as they relate to the gene NFE2L2. Furthermore, this assay endpoint can be referred to as a primary readout, because this assay has produced multiple assay endpoints where this one serves a reporter gene function. To generalize the intended target to other relatable targets, this assay endpoint is annotated to the dna binding intended target family, where the subfamily is basic leucine zipper.
Human liver HepG2 cells are transiently transfected with multiple reporter transcription units (MRTUs) in 6-well plates using FuGene 6 reagent (Roche; 3 ml FuGene/1 mg DNA). The MRTU constructs are regulated by a cis-regulating element (promoter). […] A major difference between the CIS and TRANS system is that in CIS activities of endogenous TFs are measured, whereas the TRANS assay evaluates changes in activities of exogenous, chimeric NR-Gal4 proteins. […] At the end of 24 hour incubation, total RNA was isolated using TriZol reagent (Invitrogen). The isolated RNA is then reverse-transcribed using oligo(dT) primer and Mo-MLV reverse transcriptase (Invitrogen) with DNAse I (Ambion) treatment for 30 min. The one-tenth of the produced cDNA was amplified by PCR using Taq DNA polymerase (Invitrogen) and two reporter sequence-specific primers. The PCR products were fluorescently labeled by primer extension with 6-arboxyfluorescein (6-FAM) 5'-labeled reporter sequence-specific primer (2 min at 95 C, 20 s at 68 C and 10 min at 72 C) and these products were digested with 5U of HpaI (New England Biolabs) for 2h at 37 C. The fragments were purified using Qiaquick PCR columns (Qiagen), analyzed on an ABI 3130xL genetic analyzer (Applied Biosystems) with peak positions identified by using a set of X-rhodamine (ROX)-labeled MapMarker1000 molecular weight standards (BioVentures). The raw capillary electrophoresis data was processed using Attagraph software (Attagene).
For NC(=O)NN=Cc1ccc([N+](=O)[O-])o1, the AC50 was 27.8 µM (active).
For OCCNCCO, the outcome was “inactive”.
In the case of CC(C)C(=O)Nc1ccc([N+](=O)[O-])c(C(F)(F)F)c1, the AC50 is reported as 25.3 µM (active).
For C[Si](C)(C)C(F)(F)C(F)(F)C(F)(F)F, the outcome was “inactive”.
For Cc1nccn1-c1ccc(Sc2cccc(C3(C(N)=O)CCOCC3)c2)cc1, the AC50 was 0.858 µM (active).
For CCCc1ccccc1, the outcome was “inactive”.
With O=C(NO)C1(NS(=O)(=O)c2ccc(Oc3ccc(F)cc3)cc2)CCOCC1 the AC50 was 33 µM (active).
In the case of OCC(CO)(CO)CO, the outcome is reported as “inactive” and the AC50 is reported as 141 µM (active).
In the case of OC[C@H]1O[C@@H]2O[C@H]3[C@H](O)[C@@H](O)[C@@H](O[C@H]4[C@H](O)[C@@H](O)[C@@H](O[C@H]5[C@H](O)[C@@H](O)[C@@H](O[C@H]6[C@H](O)[C@@H](O)[C@@H](O[C@H]7[C@H](O)[C@@H](O)[C@@H](O[C@H]1[C@H](O)[C@H]2O)O[C@@H]7CO)O[C@@H]6CO)O[C@@H]5CO)O[C@@H]4CO)O[C@@H]3CO, the outcome is reported as “inactive”.
In the case of CCc1ccc(O)c(C(C)(C)C)c1, the AC50 is reported as 27.7 µM (active).
For OC[C@H]1O[C@@](CO)(O[C@H]2O[C@H](CO)[C@@H](O)[C@H](O)[C@H]2O)[C@@H](O)[C@@H]1O, the AC50 was 58.6 µM (active).
In the case of O=C(Cl)C(F)(F)C(F)(F)C(F)(F)C(=O)Cl, the outcome is reported as “inactive”.
For O=S1(=O)CCCO1, the outcome was “inactive”.
For CCCCOC(=O)c1ccccc1, the outcome was “inactive”.
With CCCOc1ccc(S(=O)(=O)N2CCN(CC)CC2)cc1-c1nc2c(CC)n(Cc3ccccn3)nc2c(=O)[nH]1 the AC50 was 43 µM (active).
In the case of O=S(=O)(O)c1ccc(N=Nc2c(O)ccc3cc(S(=O)(=O)O)ccc23)cc1, the outcome is reported as “inactive”.
For CCCCC(CC)C(=O)OCCOCCOCCOC(=O)C(CC)CCCC (stereo not given), the outcome was “inactive”.
In the case of Cc1ccc(S(=O)(=O)NC(=O)NN2CCCCCC2)cc1, the outcome is reported as “inactive”.
With COc1cc2c(c(OC)c1OC)-c1ccc(OC)c(=O)cc1[C@@H](NC(C)=O)CC2 the outcome was “inactive”.
For NNC(=O)c1ccncc1, the outcome was “inactive”.
For Cn1c(=O)c2[nH]cnc2n(C)c1=O, the outcome was “inactive”.
For O=S(=O)(O)CCC(F)(F)C(F)(F)C(F)(F)C(F)(F)C(F)(F)C(F)(F)F, the outcome was “inactive”.
For S=P(N1CC1)(N1CC1)N1CC1, the outcome was “inactive”.
In the case of OC(CCl)CCl, the outcome is reported as “inactive”.
For FC(F)(F)C(F)(F)C(F)(F)C(F)(F)C(F)(F)C(F)(F)I, the AC50 was 107 µM (active) and the outcome was “inactive”.
For CCc1cccc(CC)c1N, the outcome was “inactive”.
In the case of CCCC(CCC)C(=O)O, the outcome is reported as “inactive”.
For OCCC(F)(F)C(F)(F)C(F)(F)C(F)(F)F, the outcome was “inactive”.
For c1ccc(C(O[C@@H]2CCCN(CCc3ccc4c(c3)OCO4)C2)c2ccccc2)cc1, the AC50 was 33 µM (active).
In the case of FC(F)=C(F)C(F)(F)C(F)(F)C(F)(F)C(F)(F)C(F)(F)C(F)(F)F, the outcome is reported as “inactive” and the AC50 is reported as 86.6 µM (active).
In the case of Cc1nc(-c2ccccn2)ncc1C(=O)Nn1cc(C)c2cc(F)ccc21, the outcome is reported as “inactive”.
With CCCCN1C(=O)[C@@H]([C@H](O)C2CCCCC2)NC(=O)C12CCN(Cc1ccc(Oc3ccc(C(=O)O)cc3)cc1)CC2 the outcome was “inactive”.
For OC(O)(C(F)C(O)(O)C(F)(F)F)C(F)(F)F, the AC50 was 39.4 µM (active) and the outcome was “inactive”.
In the case of NC(=O)N(O)[C@@H]1COc2cc(OCc3ccccc3)ccc21, the outcome is reported as “inactive”.
In the case of O=C(O)c1cccc(C[C@@H]2COc3ccc(OCc4nc5cc(F)ccc5s4)cc3[C@@H]2O)c1, the AC50 is reported as 32.3 µM (active).
With CCCCCCOC(=O)CC(CC(=O)OCCCCCC)(OC(=O)CCC)C(=O)OCCCCCC the outcome was “inactive”.

Source: PubChem BioAssay (EPA / NIEHS)
